FAS-TE inh = blocks the thioesterase domain of human fatty acid synthase; inhibition, % at 15 µM; P49327; 0.67% of 360,000 active; recombinant FAS-TE, OMFH fluorogenic substrate, fluorescence endpoint; AID 602261;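 active = compounds whose normalised, plate-corrected inhibition of enzyme fluorescence in the single-dose primary screen is 50% or more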;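 also: 0% = DMSO with enzyme and 100% = substrate without enzyme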
ADAM10 inh = inhibitors of human ADAM10. O14672. recombinant ADAM10, EDANS/DABCYL FRET peptide cleavage, 3 h. inhibition, % at 7 µM. 0.62% of 370,000 active. AID 720582;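 active = inhibition above a per-campaign cutoff equal to the mean of compounds falling between control-based bounds plus 3 SD, cut at about 20% in these data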;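 also: 0% = DMSO wells while the 100% control is not disclosed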
Target sequence (O14672 214-748 limits assumed): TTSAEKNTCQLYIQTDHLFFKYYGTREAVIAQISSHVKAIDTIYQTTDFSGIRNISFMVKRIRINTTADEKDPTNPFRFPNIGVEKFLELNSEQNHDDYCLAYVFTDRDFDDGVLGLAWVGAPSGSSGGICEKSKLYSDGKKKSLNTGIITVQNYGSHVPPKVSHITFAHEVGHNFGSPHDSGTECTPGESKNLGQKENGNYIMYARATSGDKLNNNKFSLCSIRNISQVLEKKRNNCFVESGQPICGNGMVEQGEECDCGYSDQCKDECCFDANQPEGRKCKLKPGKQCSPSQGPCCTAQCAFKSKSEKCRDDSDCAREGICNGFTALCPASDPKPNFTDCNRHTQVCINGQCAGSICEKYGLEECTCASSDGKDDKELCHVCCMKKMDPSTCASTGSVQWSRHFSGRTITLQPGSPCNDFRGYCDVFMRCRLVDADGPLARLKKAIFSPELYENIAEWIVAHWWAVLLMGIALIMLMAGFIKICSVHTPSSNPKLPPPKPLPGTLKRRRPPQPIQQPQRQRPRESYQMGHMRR
NR3A LBD binder = NR3A (human) ligand-binding domain modulation; NR3A LBD differential scanning fluorimetry, Tm shift; 0% = protein alone, 100% = glycine-bound protein; 2.5% of 340,000 active; Tm shift relative to glycine control, % at 25 µM;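 active = melting temperature shift of at least 10% of the positive control shift, at one fixed dose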
ADAM17 inh = inhibits human ADAM17; 0.83% of 370,000 active; AID 720648; recombinant ADAM17, EDANS/DABCYL FRET peptide cleavage; inhibition, % at 6.95 µM;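 active = inhibition above the mean of compounds lying between control limits plus 3 SD, set per campaign, cut at about 8.5% in these data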;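 also: 0% = DMSO-only wells as the low control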
proKLK7 act = proKLK7 (human) activation, primary screen | purified proKLK7, EDANS-DABCYL substrate fluorescence; 100% is mature enzyme control, 0% vehicle | AID 652039 | 0.9% of 370,000 active | activation, % at 7 µM | P49862;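 active = activation above the mean of all tested compounds plus 3 SD, computed per campaign excluding outliers beyond control limits, cut at about 13% in these data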
proKLK7 act conf = confirmation of human kallikrein-7 zymogen activators. shares compounds with proKLK7 act. activation, % at 7 µM. 68% of 3,200 active. purified proKLK7, EDANS-DABCYL substrate fluorescence; scaled: vehicle 0, mature enzyme 100;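 active = activation, as change over the incubation, above the mean of all tested compounds plus 3 SD, cut at about 13% in these data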
EDANS interfere = counter-screen for kallikrein-7 activators: EDANS-DABCYL optical interference | 80% of 3,200 active | EDANS-DABCYL substrate fluorescence interference, no enzyme, 4 h; solvent 0%, active enzyme control 100% | activation, % at 7 µM | AID 686952 | shares compounds with proKLK7 act;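 active = activation above the all-compound mean plus 3 SD, ignoring values outside control-based bounds, cut at about 4.8% in these data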;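 also: value is the 4 h activation minus the activation read at time zero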
K7 EDANS ctr = counter-screen for kallikrein-7 activators: EDANS-DABCYL interference, dose response | shares compounds with proKLK7 act | EDANS-DABCYL peptide fluorescence interference, no enzyme | EC50, µM | 20% of 250 active | AID 720493;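 active = compounds that raise the fluorescence signal in this interference counterscreen, with EC50 at or below 10 µM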;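 also: intact quenched peptide substrate alone read at 355 nm excitation and 520 nm emission; signal is fluorescence gain from T0 to T4 after four hours at room temperature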
* hit, by the source's call; i = inactive; . = not tested or not shown. Rows were chosen to be rich in hits. Some 4.6% of all compounds tested hit in one or more screens of this group.

SMILES	FAS-TE inh	ADAM10 inh	NR3A LBD binder	ADAM17 inh	proKLK7 act	proKLK7 act conf	EDANS interfere	others
Cc1ccc(Cn2nnc3c2-c2ccccc2S(=O)(=O)N(C(C)(C)C)C3)cc1	.	1	.	-1	1	.	.
CCCCc1c(-c2ccccc2OC)ncn1C(C)c1ccc(Cl)cc1 (stereo unspecified)	.	-2	.	-3	0	.	.
Cc1nnc(SCC(=O)N(Cc2ccccc2)C(C)(C)C)[nH]c1=O	-4	2	0	3	-1	.	.
COC(=O)C1=CN(CC2CCCO2)C=C(C(=O)OC)C1c1cc(OC)c(OC)c(OC)c1 (stereo unspecified)	-9	i	1	-383	16*	0	0
CCOc1ccc(CCNC(=O)COC(=O)c2nccnc2N)cc1OCC	-7	-201	1	-66	30*	63*	55*
O=C(Nc1ccc(S(=O)(=O)N2CCOCC2)cc1)c1ccc([N+](=O)[O-])o1	-7	8	-2	3	0	.	.
O=C(Nc1cccc(S(=O)(=O)N2CCCC2)c1)c1cccc(OC(F)F)c1	26	6	-4	4	-1	.	.
Cc1ccccc1-c1c(C)oc2cc(O)ccc2c1=O	-10	i	1	i	58*	71*	74*
Cn1ccnc1C(=O)O[C@@H]1CCC[C@@]2(C(=O)N(Cc3ccccc3)c3ccccc32)[C@H]1NC(=O)CCc1ccccc1	.	7	.	3	0	.	.
COc1cccc2c(=S)c(CCC(C)=O)c(C)[nH]c12	-3	-362	2	-119	21*	22*	24*
COC(=O)[C@H]1C[C@@]2(C)c3ccccc3N(S(=O)(=O)c3ccccc3)[C@H]2N1C(=O)CNC1CCCCC1	.	-6	.	-2	0	.	.
CCOC(=O)Cn1c(=NC(=O)c2cc(-c3cccs3)nc3ccccc23)sc2cc(S(N)(=O)=O)ccc21	1	-73	26*	-23	172*	-2	-15
CCc1cc(=O)oc2c(C)c(O)c(CN(C)C)cc12	-6	i	-1	i	65*	58*	67*
O=C(O)c1cc(-c2ccc(Cl)s2)nc2ccccc12	-7	i	-1	i	47*	36*	41*
CCCCn1c(N)c(N(CC(C)C)C(=O)COC(=O)c2ccccc2NCCO)c(=O)[nH]c1=O	-2	i	0	i	22*	21*	27*
CCc1ccccc1-c1cc(C(C)=O)c2n(c1=O)CCC2	.	-2	.	-6	0	.	.
CC1CN(c2nc3ccccc3nc2SCC(=O)N2CCN(S(=O)(=O)c3ccc(F)cc3)CC2)CC(C)O1 (stereo unspecified)	.	-7	.	5	-4	.	.
O=C(CSc1nnc(-c2ccccc2)n1-c1ccccc1)Nc1cccc2ccccc12	.	-3	.	-2	0	.	.
CCOC(=O)c1cnn2c(C)cc(-c3ccc(F)cc3)nc12	-2	i	-1	-236	26*	-4	17*
COc1cccc(/C=C/C(=O)Nc2ccc(C(=O)Nc3cccc(S(N)(=O)=O)c3)cc2)c1OC	1	-391	39*	-172	77*	79*	83*
CN1C(=O)c2cccc3c(S(N)(=O)=O)ccc1c23	-4	-463	2	-174	71*	56*	66*
C=CC[C@]12C[C@@]3(O[C@H](C4CCCCC4)N=C3C[C@H](c3ccc(OC)cc3)[C@H]1C)N(Cc1ccncc1)C2=O	.	-9	.	0	1	.	.
CC(C)c1cc(NCCOCCO)n2c(nc3ccccc32)c1C#N	-4	i	0	i	54*	52*	50*
COc1ccc(S[C@]2(C(=O)NCc3ccccc3)CC(=O)N[C@@H]2c2ccc(OC)cc2)cc1	.	2	.	7	-1	.	.
COc1cccc(/C=N/Nc2snc(SC)c2C#N)c1	-7	10	-3	1	0	.	.
SMILES	FAS-TE inh	ADAM10 inh	NR3A LBD binder	ADAM17 inh	proKLK7 act	proKLK7 act conf	EDANS interfere	others
CCCC[C@H](C(=O)N(C)c1cccc(OC)c1)[C@@H](O)c1ccc(C(C)=O)cc1	.	2	.	1	0	.	.
COc1ccc(C#Cc2ccc3c(c2)[C@H]2[C@H](CCN2S(=O)(=O)c2ccccc2F)[C@H](CO)N3C)cc1	.	-21	.	-9	-2	.	.
CCOC(=O)C1(C)C(=O)CC2c3nc4ccccc4cc3CN2C1=O (stereo unspecified)	-8	-62	.	-9	20*	2	2
COc1ccc(OC)c2c1CCC2=O	-6	-478	0	-151	13*	19*	23*
Cc1cc(=O)oc2cc(NC(=O)c3ccccc3Cl)ccc12	0	i	0	-417	13*	12	12*
Cc1ccc([C@@H]2CC=C(C(=O)O)[C@H](c3ccc(C(C)(C)C)cc3)N2S(=O)(=O)c2ccc(C)cc2)cc1	19	18	-6	4	0	.	.
C/C(C=NNC(=O)CSc1nc2ccccc2n1C)=C\c1ccccc1	.	8	.	4	0	.	.
Cc1cc(C)c2cc3c(N)c(C(=O)N4CCOCC4)sc3nc2c1	-3	-374	-1	-131	19*	-9	-8
C[C@]12c3[nH]c4cc(-c5ccco5)ccc4c3CCN1C(=O)[C@@H](CC(=O)NCCCn1ccnc1)C[C@@H]2C(=O)N1CCOCC1	-14	.	-3	.	.	.	.
COc1ccc(-c2cc(C(F)(F)F)n3nc(C(=O)NCCCn4ccnc4)cc3n2)cc1	-21	i	-1	-317	57*	-216	-198
COc1ccc(OC)c(/C=C/C(=O)N2C(=O)c3cccc(N)c3C2=O)c1	-5	-285	11*	-92	44*	654*	689*
CCNC(=O)COC(=O)c1ccc(-n2nc(C)cc2C)cc1	-2	5	-2	4	0	.	.
CC[C@]12c3[nH]c4cc(-c5ccco5)ccc4c3CCN1C(=O)[C@@H](CC(=O)NCCC1=CCCCC1)C[C@@H]2C(=O)N1CCN(C(=O)C2CC2)CC1	4	-478	-2	-150	30*	14*	17*
COc1ccccc1C1C2=C(CC(C)(C)CC2=O)Nc2nnnn21 (stereo unspecified)	-8	-28	-1	-7	15*	22*	20*
C=CCN1C(=O)[C@@H](CC(=O)N2CCSCC2)[C@]2(C(=O)OCC)CCCCC/C=C/12	.	2	.	-1	0	.	.
Cc1ccc(S(=O)(=O)N/N=C/c2ccc(O)cc2O)cc1[N+](=O)[O-]	-1	-7	0	-6	-3	.	.
C[C@H]1[C@@H](OC(=O)Nc2ccccc2Cl)CC[C@@]23CCCN2C(=O)CCC[C@@H]13	.	-5	.	-5	.	.	.
COC(=O)[C@]12C[C@H](CC(=O)N3CCN(C(=O)c4ccco4)CC3)C(=O)N(Cc3cccc4ccccc34)C1=C[C@H](COCc1ccccc1)O[C@@H]2C	.	8	.	4	0	.	.
O=C(Nc1ccc2nc3ccccc3nc2c1)c1ccccc1	-3	-71	6	-22	35*	32*	21*	K7 EDANS ctr=>69
Cc1c(O)ccc2c(CN3CCN(CCO)CC3)cc(=O)oc12	-8	i	4	i	66*	68*	69*
CC(C)(C)OC(=O)NCc1ccccc1/C=C/S(=O)(=O)NCCc1ccccc1	.	5	.	-1	1	.	.

Screens deposited in PubChem BioAssay by several laboratories.
